Assay results reported in PubChem BioAssay AID1159580 (chemical genetic matrix, 2015).
Values joined by “and” are separate entries in the source; they are usually repeats but may differ in a detail not shown here. Equal values may be shown once. The whole screen tested about 5,500 compounds, of which about 2,000 (36%) were called active. Inconclusive results (about 18%) are left out. No stated cut-off is given here; in the data, active means normalized growth mostly below about 0.91 (no sharp cut-off); inconclusive means no clear call, values can overlap the other calls; inactive means mostly above about 0.92. Some of the results follow.

Assay: chemical genetic growth profiling, strain panel (AID 1159580);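 further: tested at 20 µM; growth read once vehicle control cultures reached saturation at 30 °C; 1 = growth at the plate median or of vehicle wells; lower values mean less growth of the strain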
Conditions: S. cerevisiae deletion strains, growth OD

Measured: normalized growth

CC1(C)CC[C@]2(C)CC[C@]3(C)C(=CCC4[C@@]5(C)CC[C@H](O)C(C)(C)C5CC[C@]43C)C2C1 (stereo partly specified)
inactive: locus YAL021C, strain ccr4, hits give low values 0.992 | locus YAL026C, strain drs2, hits give low values 1 | locus YAL030W, strain snc1, hits give low values 0.988 | locus YBL061C, strain skt5, hits give low values 0.986 | locus YBR009C, strain hhf1, hits give low values 1.02 | locus YBR021W, strain FUR4, hits give low values 1.07 | locus YBR023C, strain chs3, hits give low values 0.975 | locus YBR171W, strain sec66, hits give low values 0.993 | locus YBR229C, strain ROT2, hits give low values 1.01 | locus YBR231C, strain swc5, hits give low values 1 | locus YBR279W, strain paf1, hits give low values 0.991 | locus YCL011C, strain gbp2, hits give low values 0.985 | locus YCL016C, strain dcc1, hits give low values 0.99 | locus YCL029C, strain bik1, hits give low values 0.999 | locus YCL061C, strain MRC1, hits give low values 1 | locus YCL069W, strain vba3, hits give low values 0.995 | locus YCR088W, strain abp1, hits give low values 0.999 | locus YDL005C, strain med2, hits give low values 1.01 | locus YDL035C, strain GPR1, hits give low values 1.02 | locus YDL040C, strain nat1, hits give low values 1 | locus YDL074C, strain BRE1, hits give low values 1.02 | locus YDL101C, strain DUN1, hits give low values 0.997 | locus YDL185W, strain tfp1, hits give low values 0.954 | locus YDL192W, strain arf1, hits give low values 0.99 | locus YDR001C, strain nth1, hits give low values 0.994 | locus YDR069C, strain doa4, hits give low values 0.978 | locus YDR101C, strain arx1, hits give low values 1 | locus YDR137W, strain rgp1, hits give low values 1.01 | locus YDR150W, strain NUM1, hits give low values 1 | locus YDR159W, strain sac3, hits give low values 1.02 | locus YDR162C, strain NBP2, hits give low values 1.04 | locus YDR195W, strain ref2 0.965 | locus YDR297W, strain sur2, hits give low values 0.972 | locus YDR318W, strain mcm21, hits give low values 0.985 | locus YDR334W, strain swr1, hits give low values 0.996 | locus YDR335W, strain msn5, hits give low values 1 | locus YDR388W, hits give low values 0.988 | locus YDR392W, strain spt3, hits give low values 1.01 | locus YDR502C, strain sam2, hits give low values 0.986 | locus YEL003W, strain gim4, hits give low values 0.993 | locus YEL037C, strain rad23, hits give low values 0.998 | locus YEL061C, strain CIN8 (second series), hits give low values 0.987 | locus YER015W, strain faa2, hits give low values 0.988 | locus YER016W, strain bim1, hits give low values 0.995 | locus YER110C, hits give low values 0.987 | locus YER111C, strain swi4, hits give low values 0.994 | locus YER155C, strain BEM2 (second series), hits give low values 0.982 | locus YER155C, strain BEM2, hits give low values 1 | locus YER167W, strain BCK2, hits give low values 0.992 | locus YFR010W, strain ubp6, hits give low values 1.01 | locus YGL078C, strain dbp3, hits give low values 0.955 | locus YGL086W, strain mad1, hits give low values 0.987 | locus YGL167C, strain pmr1, hits give low values 0.994 | locus YGL173C, strain kem1, hits give low values 0.998 | locus YGL227W, strain vid30, hits give low values 0.986 | locus YGL240W, strain doc1, hits give low values 0.983 | locus YGL248W, strain PDE1, hits give low values 1.01 | locus YGL253W, strain hxk2, hits give low values 0.993 | locus YGR078C, strain PAC10, hits give low values 1 | locus YGR135W, strain pre9, hits give low values 0.963 | locus YGR229C, strain SMI1, hits give low values 0.989 | locus YGR252W, strain gcn5, hits give low values 1.04 | locus YHR013C, strain ard1, hits give low values 0.986 | locus YHR027C, strain rpn1, hits give low values 0.977 | locus YHR030C, strain SLT2, hits give low values 1.07 | locus YHR079C, strain IRE1 (second series), hits give low values 0.989 | locus YHR079C, strain IRE1, hits give low values 1.03 | locus YHR094C, strain hxt1, hits give low values 0.997 | locus YHR129C, strain ARP1, hits give low values 1.01 | locus YHR142W, strain chs7, hits give low values 1.04 | locus YHR200W, strain rpn10, hits give low values 0.996 | locus YIL066C, strain RNR3, hits give low values 1.02 | locus YIL073C, strain SPO22, hits give low values 0.964 | locus YIL125W, strain kgd1, hits give low values 0.947 | locus YIR030C, strain dcg1, hits give low values 0.985 | locus YJL092W, strain hpr5, hits give low values 1.01 | locus YJL095W, strain BCK1 (second series), hits give low values 0.991 | locus YJL095W, strain BCK1, hits give low values 0.995 and 1.03 | locus YJL115W, strain asf1, hits give low values 0.985 | locus YJL129C, strain trk1, hits give low values 1.02 | locus YJL134W, strain LCB3, hits give low values 0.998 | locus YJL154C, strain vps35, hits give low values 0.99 | locus YJL164C, strain tpk1, hits give low values 0.999 | locus YJL166W, strain qcr8, hits give low values 0.997 | locus YJL168C, strain set2, hits give low values 0.989 | locus YJL187C, strain SWE1 (second series), hits give low values 0.997
